Compound activity from PubChem.
D1 ag – agonists of human D1 dopamine receptor. P21728. HEK293 T-REx D1 cells, calcium flux, agonist mode. activation, % at 2 µM. 360,000 compounds, 1% hits; in the data active means activation above about 30%; further: 0% is about no effect
Target sequence (P21728 whole entry, looked up): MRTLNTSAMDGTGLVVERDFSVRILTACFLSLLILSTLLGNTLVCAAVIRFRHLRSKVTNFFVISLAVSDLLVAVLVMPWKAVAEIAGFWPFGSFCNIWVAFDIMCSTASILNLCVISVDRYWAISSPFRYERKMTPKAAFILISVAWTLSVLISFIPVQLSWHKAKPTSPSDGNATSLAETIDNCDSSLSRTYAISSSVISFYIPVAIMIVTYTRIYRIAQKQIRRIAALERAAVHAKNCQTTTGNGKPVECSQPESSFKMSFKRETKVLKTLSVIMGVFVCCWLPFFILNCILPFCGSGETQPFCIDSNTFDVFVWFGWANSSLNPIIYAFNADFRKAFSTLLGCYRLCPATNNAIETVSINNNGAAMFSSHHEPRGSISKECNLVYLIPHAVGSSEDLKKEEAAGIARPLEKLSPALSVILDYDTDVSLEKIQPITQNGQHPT
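Inducible HEK293 T-REx D1 cells, force-coupled to calcium signalling, were plated at 4000 cells/well with tetracycline and held overnight at 30 C. After no-wash calcium dye loading, compound-evoked calcium rise over 180 s flagged agonists.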
D1 antagonist – human D1 dopamine receptor antagonism. P21728. 360,000 compounds, 3.2% hits. activity change, negative = inhibition, % at 10 µM. HEK293 TREx D1 cells, calcium flux, dopamine EC80; active compounds read low; in the data active means activity change below about -30%; further: on the % scale 0 is the no-effect control and ±100 the full control effect
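After overnight tetracycline induction at 30 C, force-coupled D1 HEK293 cells took up a no-wash calcium dye at room temperature. Compounds were added and monitored 180 s, and the response to EC80 dopamine was then recorded.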
D1 potentiator – potentiators of human D1 dopamine receptor | AID 504651 | HEK293 TREx D1 cells, calcium flux, dopamine EC20 potentiation | P21728 | 360,000 compounds, 0.036% hits | potentiation, % at 10 µM; in the data active means potentiation above about 30%; further: 0% is about no effect
DRD3 antagonist – blocks the human D3 dopamine receptor. P35462. D3R cells, DiscoveRx beta-arrestin luminescence, antagonist mode; active compounds read low. max response, negative = inhibition, %. 360,000 compounds, 2.5% hits. AID 652054; in the data active means max response below about -50%; inconclusive means no clear call, values can overlap the other calls; further: on the % scale 0 is the no-effect control and ±100 the full control effect
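Cells expressing the human receptor were seeded at 1500 cells/well, incubated overnight at 37 degrees C in 5% CO2, then exposed to library compounds with dopamine controls for 90 minutes at 37 degrees C before luminescent detection.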
D3 ag – D3 dopamine receptor (human) agonism; P35462; D3R DiscoveRx beta-arrestin cells, luminescence, 90 min; max activation, %; 410,000 compounds, 0.58% hits; AID 652048; in the data active means max activation above about 30%; further: 0% is about no effect
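Agonist mode: compounds and dopamine controls were applied to plated cells for 90 min at 37 degrees C after an overnight attachment at 1500 cells/well. Luminescent read-out followed 30 - 60 minutes at room temperature with DiscoveRx detection reagent.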
Starred values were filed as active, the others as inactive. The list is not random: actives were taken first. Their share in the collection is about 6%.

`Cc1ccc(N=C2C(=O)Nc3ccc(Br)cc32)cc1` gave D1 ag -1, D1 antagonist 6, D1 potentiator -3, DRD3 antagonist -67* and D3 ag -20.
Cc1ccccc1-c1cc2nc(C)c(C)c(=O)n2[nH]1 was read as D1 ag 4, D1 antagonist -33*, D1 potentiator -4, DRD3 antagonist inconclusive and D3 ag 2.
CCOC(=O)c1csc(-c2ccc3c(c2)CCO3)n1 was read as D1 ag 1, D1 antagonist 2, D1 potentiator -2, DRD3 antagonist -23 and D3 ag -17.
`CCOC(=O)C1=C[C@@H](c2ccccc2)N(S(=O)(=O)c2ccc(C)cc2)[C@H]1c1ccccc1Cl` gave DRD3 antagonist -1 and D3 ag 3.
`CCN(CC)CCNc1oc(-c2ccccc2)nc1S(=O)(=O)c1ccccc1` gave DRD3 antagonist -76* and D3 ag -9.
`O=C(Nc1c(Cl)cccc1Cl)c1cc(-c2cccc(O)c2)on1` gave D1 ag 47*, D1 antagonist -50*, D1 potentiator 0 and D3 ag -19.
Screening Cc1ccc(C(=O)Sc2cccccc2=O)cc1 returned D1 ag 9, D1 antagonist -15, D1 potentiator 1, DRD3 antagonist -94* and D3 ag -31.
For Cc1ccc(C)c(Cn2c(=O)n(C(C)C)c(=O)c3oc4ccccc4c32)c1 the results were D1 ag 0, D1 antagonist -80*, D1 potentiator -2 and D3 ag -11.
`C#CCN[C@@H]1CCc2ccccc21` gave D3 ag -3.
For CSc1ccc(CN2CCN(C(C)C)C(CCO)C2)cc1 (stereo not drawn) the results were D1 ag 0, D1 antagonist -35*, D1 potentiator 0, DRD3 antagonist -9 and D3 ag -6.
`O=C(c1cc2c(=O)n3ccccc3nc2s1)N1CCN(Cc2ccc3c(c2)OCO3)CC1` gave D1 ag 0, D1 antagonist -31*, D1 potentiator -1, DRD3 antagonist 11 and D3 ag 3.
Screening CCOc1ccc(-n2c(SCC(=O)N3CCCCCC3)nc3c([nH]c4ccccc43)c2=O)cc1 returned D1 ag 2, D1 antagonist 9, D1 potentiator -1 and D3 ag -9.
`O=C(NCc1ccc(F)cc1)c1cccc(N2CCCS2(=O)=O)c1` gave D1 ag 1, D1 antagonist -3, D1 potentiator -2 and D3 ag -11.
Screening Cc1ccc(C(=O)OCC(=O)NC2CCCC(C)C2C)s1 (stereo not drawn) returned DRD3 antagonist 14 and D3 ag 3.
Cc1cc(OCCOCC[N+](C)(C)Cc2ccccc2)ccc1C(C)(C)CC(C)(C)C was read as D3 ag -21.
For Nc1nnnn1/N=C/c1cc(Cl)cc(Cl)c1O the results were D1 ag 126*, D1 antagonist -4, D1 potentiator 2, DRD3 antagonist -29 and D3 ag -10.
`COc1cccc(CC(=O)OCC(=O)NNC(=O)c2ccc(Br)cc2)c1` gave D1 ag 7, D1 antagonist -33*, DRD3 antagonist -15 and D3 ag -7.
`O=C1C=C(c2cccc3c2Oc2ccccc2S3)C[C@@H](c2ccc(Cl)cc2)C1` gave D1 ag 2, D1 potentiator -2, DRD3 antagonist 16 and D3 ag 7.
CCN(CC)S(=O)(=O)c1cccc(C(=O)N/N=C2\CCCC(=O)C2)c1 was read as D1 ag 38*, D1 antagonist 21, D1 potentiator -2, DRD3 antagonist -9 and D3 ag 3.
CSc1ccccc1C(=O)C1CCCN(C(=O)c2cccc(Cn3cccn3)c2)C1 (stereo not drawn) was read as DRD3 antagonist -12 and D3 ag 0.
For CCCCCCCCCCOCC(O)CN (stereo not drawn) the results were D3 ag -7.
